Test [1] can be described thus: qHTS assay to test for compound auto fluorescence at 535 nm (green) in HEK293 cells (AID 720680). On the technique in general: In qHTS, concentration-response curves come from the screen itself.
A short description of test [2]: qHTS assay to test for compound auto fluorescence at 460 nm (blue) in HEK293 cell free culture (AID 720681). Further: potency means the concentration at half of the fitted maximal effect. Put shortly:
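Test compounds were pinned into cell-free culture medium (DMEM with 10% FBS) and fluorescence was read directly at Ex/Em 405/460 nm. Signals were expressed as fluorescence equivalents of triamterene, with DMSO vehicle as control.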

Test [3] is described as follows: qHTS assay to test for compound auto fluorescence at 535 nm (green) in HEK293 cell free culture (AID 720682). Put shortly:
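Each library compound, or DMSO control, is added by pintool to medium alone, comprising DMEM and 10% FBS. Emission at 535 nm following 485 nm excitation is quantified against fluorescein.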

The nature of test [4]: qHTS assay to test for compound auto fluorescence at 590 nm (red) in HEK293 cell free culture (AID 720683). Put shortly: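 Tox21 10K library compounds were pinned into cell-free DMEM with 10% FBS and fluorescence was read at excitation 540 nm. Activity is expressed as Rose Bengal sodium equivalency.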
Test [5] can be described thus: qHTS assay to test for compound auto fluorescence at 590 nm (red) in HepG2 cell free culture (AID 720684). The procedure, abridged:
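Readout: intrinsic compound fluorescence at 590 nm emission after 540 nm excitation, scaled to Rose Bengal sodium. Matrix was cell-free MEM with 10% FBS; DMSO vehicle wells served as control.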

Test [6] in a line: qHTS assay to test for compound auto fluorescence at 460 nm (blue) in HepG2 cell free culture (AID 720685). Further: potency means the concentration at half of the fitted maximal effect. The procedure, abridged: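 Cell-free plates of MEM plus 10% FBS received 23 nL compound or DMSO vehicle; blue-channel (405/460 nm) intensity scored against triamterene as reference fluorophore.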
A short description of test [7]: qHTS assay to test for compound auto fluorescence at 535 nm (green) in HepG2 cell free culture (AID 720686).
Test [8] in a line: qHTS assay to test for compound auto fluorescence at 460 nm (blue) in HepG2 cells (AID 720687). Further: potency means the concentration at half of the fitted maximal effect. The procedure, abridged:
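Cells (2,000/well in MEM with 10% FBS) attached overnight at 37 C, then were exposed to compound or DMSO for 1 hr at 37 C, 5% CO2. Fluorescence read at Ex/Em 405/460 nm, expressed as triamterene-equivalent signal.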

For test [9], the target named is Glucocorticoid receptor (Homo sapiens) (UniProt P04150). As to the kind of experiment: qHTS assay to identify small molecule agonists of the glucocorticoid receptor (GR) signaling pathway (AID 720691; active means well fitted activation curve with a large enough effect in the signal ratio in the repeat runs, not every such curve was filed as active; the % refers to the signal ratio; further: potency means the concentration at half of the fitted maximal effect). Put shortly:
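Agonist-mode qHTS in HeLa cells stably expressing a glucocorticoid-response-element beta-lactamase reporter. Fluorescence intensity read with FRET substrate (2 h, room temperature) after 18 h compound treatment at 37 C.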

The values below come from PubChem BioAssay (Tox21).

Unmarked numbers belong to inactive results. Records with an inconclusive call do not appear. The source made the active and inactive calls. Unless noted, the call rests on the fitted dose curve; in most records, active means well fitted curve in the direction sought with a large enough effect in the repeat runs; inconclusive means weak or mixed curves; inactive means flat fitted curve, though single readings scatter.
On the % scale 0 is the no-effect control and ±100 the full control effect; tags describe the fitted curve by direction and shape or compound fluorescence and quenching.

Glucocorticoid receptor (Homo sapiens), sequence (P04150 whole entry, looked up): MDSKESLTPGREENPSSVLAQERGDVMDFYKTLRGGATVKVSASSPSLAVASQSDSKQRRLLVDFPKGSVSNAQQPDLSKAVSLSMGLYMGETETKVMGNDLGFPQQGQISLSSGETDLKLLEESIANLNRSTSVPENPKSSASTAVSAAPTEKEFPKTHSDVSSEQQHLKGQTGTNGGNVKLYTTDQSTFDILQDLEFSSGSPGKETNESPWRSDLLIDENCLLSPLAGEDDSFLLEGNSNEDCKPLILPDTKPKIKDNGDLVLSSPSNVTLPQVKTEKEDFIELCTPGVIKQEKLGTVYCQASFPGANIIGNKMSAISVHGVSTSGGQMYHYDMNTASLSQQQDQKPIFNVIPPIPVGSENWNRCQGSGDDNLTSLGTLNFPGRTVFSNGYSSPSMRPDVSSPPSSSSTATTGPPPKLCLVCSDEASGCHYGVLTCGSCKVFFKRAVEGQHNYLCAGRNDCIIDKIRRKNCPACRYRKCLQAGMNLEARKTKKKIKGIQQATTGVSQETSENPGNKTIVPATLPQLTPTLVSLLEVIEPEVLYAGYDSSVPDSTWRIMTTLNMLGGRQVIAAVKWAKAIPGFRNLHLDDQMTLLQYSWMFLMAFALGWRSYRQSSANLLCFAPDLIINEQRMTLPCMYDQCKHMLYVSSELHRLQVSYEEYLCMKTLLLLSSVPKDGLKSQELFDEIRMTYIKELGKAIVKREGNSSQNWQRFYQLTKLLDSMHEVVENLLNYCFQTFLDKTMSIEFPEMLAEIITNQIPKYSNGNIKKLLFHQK

Turning to `CCNc1nc(N)nc(Cl)n1`, the result in test [1], in test [3], in [4], in test [5] and in test [7] was inactive. Also, the Potency entry in [2], in test [6] and in test [8] was “inactive” each time.

Regarding `COc1ccc(/C=C/C(=O)c2ccc(OC)cc2OC)cc1`, the outcome in [1], in test [3], in [4], in [5] and in test [7] was inactive. Further, the Potency entry in test [2], in test [6], in [8] and in [9] was “inactive” throughout.

As to `CC(CN(CCN(CC(C)OCCO)CC(C)OCCO)CC(C)OCCO)OCCO` (stereo unspecified), the result in test [1], in test [3], in [4], in test [5] and in test [7] was inactive. Besides, the Potency result in [2], in test [6] and in test [8] was “inactive” in each case.

For the molecule `CCC(CO)(CO)[N+](=O)[O-]`, the molecule was called inactive in test [1], in test [3], in [4], in test [5] and in [7]. For the same molecule, the Potency result in test [2], in test [6], in test [8] and in [9] was “inactive” in each case.

As for `CCOC(=O)c1c(N)sc2c1CCN(Cc1ccccc1)C2`, the outcome in test [1], in test [3], in [4], in [5] and in test [7] was inactive. For the same molecule, the figures for the Potency in test [2], in test [6] and in [8] were 15.8 µM (active), 15.8 µM [fluorescent] (active) and 17.8 µM [fluorescent] (active), respectively. The Potency entry in test [9] was “inactive”.

As to `CC(=O)OCCC(C)CC(C)(C)C` (stereo unspecified), the call in test [1], in [3], in test [4], in [5] and in test [7] was inactive. For the same molecule, the Potency entry in test [2], in test [6], in test [8] and in test [9] was “inactive” throughout.

As to `O=C(NS(=O)(=O)/C=C/c1ccccc1)c1ccc(F)cc1Cl`, the outcome in test [1], in test [3], in [4], in [5] and in [7] was inactive. Moreover, the Potency result in test [2], in [6] and in test [8] was “inactive” each time.

As to `O=C(O)c1cccc(C[C@@H]2COc3ccc(OCc4nc5cc(F)ccc5s4)cc3[C@@H]2O)c1`, the molecule was classed as inactive in test [1], in [3], in test [4], in [5] and in test [7]. The Potency result in test [2], in test [6], in test [8] and in test [9] was “inactive” throughout.

On to `Cc1ccc2nc(N)[nH]c(=O)c2c1Sc1ccncc1`, for which the result in [1], in [3], in test [4], in test [5] and in test [7] was inactive. The Potency result in [2], in test [6] and in [8] was “inactive” throughout.

For the molecule `CCN(CC)C(=O)N1CCN(C)CC1`, the fluorescence, % of fluorescein in [1] is -0.0466% [at 18.6 µM]. Moreover, the fluorescence, % of fluorescent control in test [2] was 0.0671% [at 18.6 µM]; in test [4], 0.461% [at 18.6 µM]; in test [6], -0.0488% [at 18.6 µM]; in [8], 0.0195% [at 18.6 µM]. Besides, the activity change in test [3] is -0.0353% [at 18.6 µM]. Further, the fluorescence, % of Rose Bengal in test [5] was 0.0189% [at 18.6 µM]. Also, in test [7], the fluorescence, % of fluorescein control is -0.0623% [at 18.6 µM]. Further, in test [9], the Potency is 10.2 µM (active).

With `COc1cc(NCc2ccc3nc(N)nc(N)c3c2C)cc(OC)c1OC`, the call in test [1], in test [3], in test [4], in test [5] and in test [7] was inactive. Moreover, the Potency result in test [2], in test [6], in test [8] and in test [9] was “inactive” in each case.

Turning to `CNC1CCCN(c2c(F)cc3c(=O)c(C(=O)O)cn(C4CC4)c3c2OC)C1` (stereo unspecified), the molecule was called inactive in [1], in test [3], in test [4], in [5] and in [7]. Also, the Potency result in test [2], in test [6] and in test [8] was “inactive” each time.

For the molecule `CCN(CC)CCNC(=O)c1cc(Cl)c(N)cc1OC`, the outcome in [1], in [3], in test [4], in [5] and in [7] was inactive. Besides, the Potency entry in test [2], in test [6] and in test [8] was “inactive” each time.

`NC(=O)CCCCC(N)=O`: the molecule was classed as inactive in test [1], in test [3], in [4], in [5] and in test [7]. Moreover, the Potency result in test [2], in [6], in [8] and in [9] was “inactive” in each case.

`CCCCCCCC(=O)Oc1c(Br)cc(C#N)cc1Br`: the molecule was called inactive in [1], in test [3], in test [4], in test [5] and in test [7]. The Potency result in test [2], in [6], in test [8] and in [9] was “inactive” throughout.

Consider `CC(CO)(CO)C(=O)O`, for which the molecule was classed as inactive in test [1], in test [3], in test [4], in test [5] and in test [7]. In addition, the Potency result in test [2], in [6] and in test [8] was “inactive” throughout.

Consider `CCN(CC)C(=O)/C(C#N)=C/c1cc(O)c(O)c([N+](=O)[O-])c1`, for which the molecule was classed as inactive in [1], in [3], in test [4], in test [5] and in test [7]. The Potency result in test [2], in test [6] and in [8] was “inactive” in each case.

Take `O=C(O)CCS`: the molecule was classed as inactive in test [1], in test [3], in test [4], in test [5] and in [7]. Further, the Potency result in [2], in [6] and in test [8] was “inactive” throughout.

As to `CCCCCCCCCCCCCC(=O)OCC(O)CO` (stereo unspecified), the result in test [1], in test [3], in test [4], in test [5] and in test [7] was inactive. For the same molecule, the Potency entry in [2], in test [6], in test [8] and in test [9] was “inactive” each time.

As to `C=C(C)c1ccccc1`, the outcome in test [1], in test [3], in test [4], in test [5] and in test [7] was inactive. Moreover, the Potency result in test [2], in [6] and in test [8] was “inactive” each time.

For `SCCc1cnccn1`, the result in [1], in [3], in [4], in test [5] and in test [7] was inactive. The Potency result in test [2], in [6], in [8] and in test [9] was “inactive” each time.

As for `CCCCCCCCCCCCCCCCCC(=O)OCC(CC)CCCC` (stereo unspecified), the outcome in [1], in test [3], in [4], in [5] and in test [7] was inactive. Further, the Potency result in [2], in test [6] and in test [8] was “inactive” each time.

Consider `CC(=O)Oc1cccc(O)c1`, for which the molecule was called inactive in [1], in test [3], in test [4], in test [5] and in test [7]. For the same molecule, the Potency result in test [2], in test [6], in test [8] and in test [9] was “inactive” each time.

Regarding `Cc1c(C2(c3cc(Br)c(O)c(Br)c3C)OS(=O)(=O)c3ccccc32)cc(Br)c(O)c1Br`, the molecule was classed as inactive in test [1], in [3], in test [4], in test [5] and in test [7]. Further, the Potency entry in test [2], in test [6], in [8] and in test [9] was “inactive” in each case.

Regarding `CC(C)(C)C1(CCc2ccc(Cl)cc2)CO1` (stereo unspecified), the call in test [1], in test [3], in test [4], in test [5] and in [7] was inactive. Besides, the Potency entry in [2], in [6] and in test [8] was “inactive” each time.

As for `C[C@@H]1C[C@H]2[C@@H]3CCC4=CC(=O)C=C[C@]4(C)[C@@]3(F)[C@@H](O)C[C@]2(C)[C@@]1(O)C(=O)COP(=O)(O)O`, the call in test [1], in test [3], in test [4], in [5] and in test [7] was inactive. In addition, the Potency entry in [2], in test [6] and in test [8] was “inactive” each time.
